Experimental data from PubChem BioAssay (NCATS).
Inconclusive results are not listed. Activity calls are given as the source filed them. The call rests on the fitted dose curve; in most records, active means well fitted curve in the direction sought with a large enough effect; inconclusive means small, poorly fitted or top-dose-only effect, or another doubt; inactive means no such curve, though single readings can be large; an effect the other way counts as inactive or inconclusive.

Legend:
[1] = qHTS of pediatric cancer cell lines to identify multiple opportunities for drug repurposing: Primary screen for NB1643 cells (AID 1347099); further: nearly all actives have a fitted effect of over 50% in size;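 on activity change, negative = cytotoxic: plate controls were DMSO neutral control for no effect and bortezomib positive control for full effect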
Method in brief: (§1)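 500-1,000 cells/well; 5 h pre-incubation 37 °C/5% CO2; compound pinned; 48 h; CellTiter-Glo, 15 min RT; luminescence. MIPE 11-pt from 0.78 nM, NPC 8-pt from 0.59 nM final. Bortezomib 2.3 µM final as positive control.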

[2] = qHTS of pediatric cancer cell lines to identify multiple opportunities for drug repurposing: Primary screen for LAN-5 cells (AID 1347100);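 on activity change, negative = cytotoxic: plate controls were DMSO neutral control for no effect and bortezomib positive control for full effect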
Method in brief: (§2)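 Cells (500-1,000/well) rested 5 h, then received compounds for 48 h; metabolically active cells were measured by CellTiter-Glo luminescence. Final concentrations spanned up to 46 µM (MIPE, 11-point) or 0.59 nM-46 µM (NPC, 8-point) in primary screens, 11-point in follow-ups.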

[3] = qHTS of pediatric cancer cell lines to identify multiple opportunities for drug repurposing: Primary screen for BT-12 cells (AID 1347101); further: nearly all actives have a fitted effect of over 25% in size;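 on activity change, negative = cytotoxic: plate controls were DMSO for no effect and bortezomib positive control for full effect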
Method in brief: as §2

[4] = qHTS of pediatric cancer cell lines to identify multiple opportunities for drug repurposing: Primary screen for Rh18 cells (AID 1347102); further: nearly all actives have a fitted effect of over 65% in size; on activity change, negative = cytotoxic: on the % scale 0 is the no-effect control and ±100 the full control effect
Method in brief: as §2

[5] = qHTS of pediatric cancer cell lines to identify multiple opportunities for drug repurposing: Primary screen for OHS-50 cells (AID 1347103); further: nearly all actives have a fitted effect of over 40% in size;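 on activity change, negative = cytotoxic: plate controls were DMSO neutral control for no effect and bortezomib positive control for full effect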
Method in brief: as §2

[6] = qHTS of pediatric cancer cell lines to identify multiple opportunities for drug repurposing: Primary screen for RD cells (AID 1347104); further: nearly all actives have a fitted effect of over 55% in size;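 on activity change, negative = cytotoxic: plate controls were DMSO for no effect and bortezomib for full effect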
Method in brief: as §1

[7] = qHTS of pediatric cancer cell lines to identify multiple opportunities for drug repurposing: Primary screen for MG 63 (6-TG R) cells (AID 1347105); further: nearly all actives have a fitted effect of over 50% in size; on activity change, negative = cytotoxic: on the % scale 0 is the no-effect control and ±100 the full control effect
Method in brief: as §1

[8] = qHTS of pediatric cancer cell lines to identify multiple opportunities for drug repurposing: Primary screen for control Hh wild type fibroblast cells (AID 1347106); further: nearly all actives have a fitted effect of over 55% in size;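 on activity change, negative = cytotoxic: series mostly up to about 46 µM; on the % scale 0 is the no-effect control and ±100 the full control effect; a drop in luminescence marks cytotoxicity and a rise apparent proliferation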
Method in brief: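 Cells (500-1,000/well) in growth media were settled 5 h at 37 degrees C, then given compounds for 48 h. Viability was read as CellTiter-Glo luminescence. Primary runs used MIPE at 11 points (0.78 nM-46 µM) and NPC at 8 points (0.59 nM-46 µM); follow-ups used 11 points.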

[9] = qHTS of pediatric cancer cell lines to identify multiple opportunities for drug repurposing: Primary screen for Rh30 cells (AID 1347107); further: nearly all actives have a fitted effect of over 75% in size; on activity change, negative = cytotoxic: series mostly up to about 46 µM; on the % scale 0 is the no-effect control and ±100 the full control effect
Method in brief: as §2

[10] = qHTS of pediatric cancer cell lines to identify multiple opportunities for drug repurposing: Primary screen for Rh41 cells (AID 1347108); further: nearly all actives have a fitted effect of over 70% in size;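 on activity change, negative = cytotoxic: series mostly up to about 46 µM; luminescence drop marks cytotoxic hits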
Method in brief: as §1
Potency means the concentration at half of the fitted maximal effect.

O=C(O)C1=CO[C@@H](O[C@@H]2O[C@H](CO)[C@H](O)[C@H](O)[C@H]2O)[C@@H]2C(CO)=CC[C@H]12
inactive: Potency [1] | Potency [2] | Potency [3] | Potency [4] | Potency [5] | Potency [6] | Potency [7] | Potency [8] | Potency [9] | Potency [10]

CCC=CC[C@H]1C(=O)CC[C@@H]1CC(=O)OC
inactive: Potency [1] | Potency [2] | Potency [3] | Potency [4] | Potency [5] | Potency [6] | Potency [7] | Potency [8] | Potency [9]

CC(C)(OCc1nn(Cc2ccccc2)c2ccccc12)C(=O)O
inactive: Potency [1] | Potency [2] | Potency [3] | Potency [4] | Potency [5] | Potency [6] | Potency [7] | Potency [8] | Potency [9] | Potency [10]

COc1ccc(-c2ccc3ncc4c(c3c2)n(-c2ccc(N3CCNCC3)c(C(F)(F)F)c2)c(=O)n4C)cn1
active: Potency [1] 0.264 µM | Potency [2] 0.166 µM | Potency [3] 15.3 µM | Potency [4] 0.0418 µM | Potency [5] 0.0054 µM | Potency [6] 0.743 µM | Potency [7] 0.0047 µM | Potency [8] 2.09 µM | Potency [9] 1.87 µM | Potency [10] 0.0235 µM

C[C@@H](O)[C@H]1C(=O)N2C(C(=O)OCOC(=O)C(C)(C)C)=C(SC3CN(C4=NCCS4)C3)[C@H](C)[C@H]12
inactive: Potency [1] | Potency [2] | Potency [3] | Potency [4] | Potency [5] | Potency [6] | Potency [7] | Potency [8] | Potency [9] | Potency [10]

CC(C)=CCCC(C)=CCCC(C)=CCCC(C)=CCCC(C)=CCCC(C)=CCCC(C)=CCCC(C)=CCCC(C)=CCO
inactive: Potency [1] | Potency [2] | Potency [3] | Potency [4] | Potency [5] | Potency [6] | Potency [7] | Potency [8] | Potency [9] | Potency [10]

CN[C@H]1[C@@H](O[C@@H]2[C@H](O[C@@H]3[C@@H](O)[C@@H](O)[C@@H](N=C(N)N)[C@@H](O)[C@@H]3N=C(N)N)O[C@H](C)[C@@]2(O)C=O)O[C@@H](CO)[C@@H](O)[C@H]1O
inactive: activity change, negative = cytotoxic [1] 3.56% [at 9.22 µM] | activity change, negative = cytotoxic [2] -3.6% [at 9.22 µM] | activity change, negative = cytotoxic [3] -1.02% [at 11.5 µM] | activity change, negative = cytotoxic [4] 1.83% [at 9.22 µM] | activity change, negative = cytotoxic [5] 7.71% [at 11.5 µM] | activity change, negative = cytotoxic [6] 1.46% [at 9.22 µM] | activity change, negative = cytotoxic [7] -18.1% [at 9.22 µM] | activity change, negative = cytotoxic [8] 10.5% [at 9.22 µM] | activity change, negative = cytotoxic [9] 15.1% [at 9.22 µM] | activity change, negative = cytotoxic [10] 17.1% [at 9.22 µM]

Cc1cnc(Nc2cccc(CN3CCOCC3)c2)nc1Nc1cccc(S(=O)(=O)NC(C)(C)C)c1
active: Potency [1] 8.33 µM | Potency [2] 1.48 µM | Potency [3] 13.7 µM | Potency [4] 8.33 µM | Potency [5] 3.43 µM | Potency [6] 13.2 µM | Potency [7] 7.43 µM | Potency [9] 8.33 µM | Potency [10] 6.62 µM

CN1CCN2c3ncccc3Cc3ccccc3C2C1 (stereo unspecified)
inactive: Potency [1] | Potency [2] | Potency [3] | Potency [4] | Potency [5] | Potency [6] | Potency [7] | Potency [8] | Potency [9] | Potency [10]

Cc1cc2nc3c(=O)[nH]c(=O)nc-3n(CC(O)C(O)C(O)CO)c2cc1C (stereo unspecified)
active: Potency [1] 23.5 µM
inactive: Potency [2] | Potency [3] | Potency [4] | Potency [5] | Potency [6] | Potency [7] | Potency [8] | Potency [9]

O=C(O)C1=NC(C(=O)O)CC(C=CN2c3cc(O)c(OC4OC(CO)C(O)C(O)C4O)cc3CC2C(=O)O)=C1 (stereo unspecified)
inactive: Potency [1] | Potency [2] | Potency [3] | Potency [4] | Potency [5] | Potency [6] | Potency [7] | Potency [8] | Potency [9]

O=c1[nH]nc(OCCCc2ccc(Cl)cc2)c(NCc2cccnc2)c1Br
active: Potency [1] 23.5 µM | Potency [2] 18.7 µM | Potency [3] 27.3 µM | Potency [4] 23.5 µM | Potency [5] 19.3 µM | Potency [6] 14.8 µM | Potency [7] 18.7 µM | Potency [9] 23.5 µM | Potency [10] 18.7 µM

OC[C@H]1O[C@@H](Oc2ccc(O)cc2)[C@H](O)[C@@H](O)[C@H]1O
inactive: Potency [1] | Potency [2] | Potency [3] | Potency [4] | Potency [5] | Potency [6] | Potency [7] | Potency [8] | Potency [10]

OC[C@H]1O[C@@H](O[C@H]2[C@@H](O)[C@@](O)(CO)O[C@@H]2CO)[C@H](O)[C@@H](O)[C@@H]1O
inactive: Potency [1] | Potency [2] | Potency [3] | Potency [4] | Potency [5] | Potency [6] | Potency [7] | Potency [8] | Potency [9]

N#Cc1c(N(CC(=O)O)CC(=O)O)sc(C(=O)O)c1CC(=O)O
inactive: Potency [1] | Potency [2] | Potency [3] | Potency [4] | Potency [5] | Potency [6] | Potency [7] | Potency [8] | Potency [9]

CN[C@@H]1[C@@H](O)[C@@H](O[C@@H]2[C@@H](O)[C@H](O[C@H]3O[C@H](CN)[C@@H](O)[C@H](O)[C@@H]3O)[C@@H](N)C[C@@H]2NC(=O)[C@@H](O)CN)OC[C@]1(C)O
inactive: Potency [1] | Potency [2] | Potency [3] | Potency [4] | Potency [5] | Potency [6] | Potency [7] | Potency [8] | Potency [9]
